Test [1] is described as follows: qHTS assay for small molecule agonists of the p53 signaling pathway (AID 651631; calls by dose curve; note: nearly all actives have a fitted effect of over 15% in size; note: potency is the fitted concentration of half-maximal effect). In short, it runs like this: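 Beta-lactamase reporter activity under p53 response elements was quantified in HCT-116 cells by FRET fluorescence, following 16 h incubation with test compounds at 37 °C and 2 h substrate development at room temperature.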
For orientation: In qHTS, concentration-response curves come from the screen itself.

The nature of test [2]: qHTS assay for small molecules that induce genotoxicity in human embryonic kidney cells expressing luciferase-tagged ATAD5 (AID 651632). Note: nearly all actives have a fitted effect of over 15% in size. In short, it runs like this: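 DMSO vehicle served as the control. HEK293T reporter cells, 16 hr at 37C, then 30 min Amplite at room temperature; ATAD5 induction is measured as luciferase activity.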
Test [3] in a line: qHTS assay for small molecule agonists of the p53 signaling pathway - cell viability (AID 651633; calls by dose curve;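 note: p53RE-bla HCT reporter cells with a stable beta-lactamase p53 reporter; series mostly up to about 83 µM; nearly all actives have a fitted effect of over 30% in size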). The method in brief: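 p53RE-bla cells, seeded at 4,000 per well and rested 5 h at 37 C/5% CO2, received compounds in DMSO for 16 h at 37 C. CellTiter-Glo was then added, and luminescence was read after 30 min at room temperature to gauge cytotoxicity.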
Test [4] in a line: qHTS assay for small molecule disruptors of the mitochondrial membrane potential - cell viability (AID 720634; calls by dose curve; note: nearly all actives have a fitted effect of over 20% in size; note: potency is the fitted concentration of half-maximal effect). In short, it runs like this:
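Viability of HepG2 cells is scored from ATP content by luminescence; cells are exposed to compound for 1 hr at 37 C and 5% CO2, then dosed with m-MPI dye before the CellTiter-Glo reagent.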

A short description of test [5]: qHTS assay to test for compound auto fluorescence at 590 nm (red) in HepG2 cells (AID 720674). The method in brief: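 Intrinsic compound fluorescence in the red window (Ex/Em 540/590 nm) is measured in attached HepG2 cells exposed for 1 hr, DMSO vehicle as baseline, benchmarked to Rose Bengal sodium.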
The nature of test [6]: qHTS assay to test for compound auto fluorescence at 535 nm (green) in HepG2 cells (AID 720675).
The nature of test [7]: qHTS assay to test for compound auto fluorescence at 460 nm (blue) in HEK293 cells (AID 720678). In short, it runs like this:
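Measured: blue fluorescence (Ex 405/Em 460 nm) of compound-treated HEK293 cells, incubated overnight at 37C with 5% CO2 and scaled to triamterene equivalents.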

Test [8] in a line: qHTS assay to test for compound auto fluorescence at 590 nm (red) in HEK293 cells (AID 720679). The method in brief:
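Using HEK293 cells at 2,000 per well, the screen added 23 nL of each compound after cell attachment and incubated overnight (37C, 5% CO2). The plate reader then captured red-label fluorescence, Ex/Em 540/590nm.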

Test [9] in a line: qHTS assay for small molecules that induce genotoxicity in human embryonic kidney cells expressing luciferase-tagged ATAD5 - cell viability (AID 651634; calls by dose curve; note: nearly all actives have a fitted effect of over 25% in size). In short, it runs like this: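 Here HEK293T cells with the ATAD5 luciferase reporter are incubated with test compounds for 15.5 hr, and cytotoxicity is then gauged by measuring protease activity in live cells using fluorescence.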

Test [10] in a line: qHTS assay for small molecule disruptors of the mitochondrial membrane potential (AID 720635). Note: potency is the fitted concentration of half-maximal effect. The method in brief: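 HepG2 cells (2,000/well) attached overnight at 37C, then took compound for 1 hr at 37C, 5% CO2. Mito-MPS dye was added for 30 min; fluorescence was read at 490/535 nm (monomers) and 540/590 nm (aggregates).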

The results in this text go back to PubChem BioAssay (Tox21).

Values joined by “and” are separate entries in the source; they are usually repeats but may differ in a detail not shown here. Equal values may be shown once. Records with an inconclusive call do not appear. Active and inactive are the calls of the source. Unless noted, calls come from the whole dose curve; as a rule, active = well fitted curve in the direction sought with a large enough effect in the repeat runs; inconclusive = weak or mixed curves; inactive = no such curve, though single readings can be large; an effect the other way counts as inactive or inconclusive.

For the compound `CC1=C(C(=O)Nc2ccccc2)S(=O)(=O)CCO1`, the Potency in [1] is 19.3 µM (active). The Potency result in test [2], in test [3] and in [4] was “inactive” in each case. The compound was called inactive in test [5], in test [6], in [7] and in test [8].
On to `ClCCOCOCCCl`, for which the Potency entry in test [1], in test [3], in test [9], in test [4] and in test [10] was “inactive” each time. Further, the outcome in test [5], in test [6], in test [7] and in [8] was inactive.
In the case of `COCC(=O)N(c1c(C)cccc1C)N1CCOC1=O`, the Potency result in [1], in test [3], in test [9], in test [4] and in [10] was “inactive” throughout. Besides, the compound was classed as inactive in [5], in test [6], in [7] and in test [8].
Regarding `CSc1ccc(C(=O)C(C)(C)N2CCOCC2)cc1`, the Potency entry in test [1], in test [3], in test [9] and in test [4] was “inactive” throughout. The compound was called inactive in test [5], in test [6], in [7] and in test [8].
For the compound `CN/C(=N\[N+](=O)[O-])NCC1CCOC1` (stereo not given), the Potency entry in [1], in test [3], in test [9] and in test [4] was “inactive” each time. Also, the compound was called inactive in test [5], in [6], in test [7] and in test [8].
Take `CC(=O)CC(c1ccc(Cl)cc1)c1c(O)c2ccccc2oc1=O` (stereo not given): the Potency result in test [1], in [3], in test [9] and in test [4] was “inactive” throughout. Also, the Potency in test [10] is 32.1 µM (active). The result in test [5], in test [6], in [7] and in test [8] was inactive.
On to `O=P(O)(Oc1ccccc1)Oc1ccccc1`, for which the Potency result in test [1], in test [3], in test [9] and in test [4] was “inactive” in each case. Further, the result in [5], in [6] and in [7] was inactive.
`CCCCCCBr`: the Potency entry in [1], in [3], in test [9], in test [4] and in test [10] was “inactive” throughout. Besides, the compound was called inactive in test [5], in test [6], in test [7] and in test [8].
Turning to `CN(N=O)C(N)=O`, the Potency result in [1], in [3], in test [9] and in test [4] was “inactive” throughout. The result in test [5] and in test [6] was inactive.
For `CCCCP(CCCC)CCCC`, the Potency entry in [1], in test [3], in [9] and in test [4] was “inactive” in each case. In addition, the call in [5], in [6] and in test [7] was inactive.
For the compound `CNCC(=O)c1ccc(O)c(O)c1`, the Potency entry in test [1], in test [3], in test [9], in test [4] and in test [10] was “inactive” throughout. In addition, the compound was classed as inactive in [5], in [6], in test [7] and in [8].
On to `N#Cc1c(Cl)cccc1Cl`, for which the Potency entry in test [1], in [3], in test [9] and in [4] was “inactive” each time. The compound was classed as inactive in test [5], in test [6] and in test [7].
`CC(=O)[C@H]1CC[C@H]2[C@@H]3CC[C@H]4C[C@H](O)CC[C@]4(C)[C@H]3C(=O)C[C@]12C`: the Potency entry in [1], in [3], in test [9] and in test [4] was “inactive” in each case. The compound was called inactive in test [5], in test [6], in test [7] and in test [8].
Regarding `CC(C)(C)NCC(O)c1cc(Cl)c(N)c(Cl)c1` (stereo not given), the Potency in test [1] was 1.33 µM (active). Besides, the Potency entry in test [3], in [9] and in test [4] was “inactive” each time. Further, the outcome in test [5], in [6], in test [7] and in test [8] was inactive.
`COC(=O)c1c(C(F)F)nc(C(F)(F)F)c(C2=NCCS2)c1CC(C)C`: the Potency entry in [1], in [3] and in test [9] was “inactive” each time. Moreover, the result in test [5], in test [6] and in test [8] was inactive.
Consider `CC1CCCCC1NC(=O)Nc1ccccc1` (stereo not given), for which the Potency entry in test [1], in test [3], in [9] and in test [4] was “inactive” throughout. Further, the Potency in test [10] is 21.7 µM (active). The result in test [5], in test [6] and in test [7] was inactive.
In the case of `C[C@H]1CCC[C@H](O)CCCCCc2cc(O)cc(O)c2C(=O)O1`, the Potency result in [1], in [2] and in test [3] was “inactive” in each case. For the same compound, the Potency was 26.6 µM (active) in test [4]; 9.44 µM (active) and 6.91 µM (active) in [10]. Further, the compound was classed as inactive in test [5], in test [6] and in [7].
`CCCCC(=O)Cl`: the Potency entry in test [1], in test [3], in test [9] and in test [4] was “inactive” throughout. Further, the outcome in [5], in test [6], in test [7] and in test [8] was inactive.
Consider `CCC1(c2ccccc2)C(=O)NC(=O)NC1=O`, for which the Potency result in test [1], in [3], in test [9] and in test [4] was “inactive” in each case. The compound was called inactive in test [5], in test [6] and in test [8].
For `COc1cc2c(cc1OC)[C@@]13CCN4CC5=CCO[C@H]6CC(=O)N2[C@H]1[C@H]6[C@H]5C[C@H]43`, the Potency result in [1], in test [3], in test [9] and in test [4] was “inactive” in each case. The outcome in [5], in test [6], in [7] and in [8] was inactive.
Regarding `Cc1nc(N)nc(N)n1`, the Potency result in test [1], in test [3], in test [9] and in test [4] was “inactive” throughout. Besides, the compound was called inactive in test [5], in [6] and in test [7].
Consider `c1cc[c]([Hg][c]2ccccc2)cc1`, for which the Potency in test [1] and in [10] was 15.4 µM (active) each time. Also, the Potency result in test [9] and in test [4] was “inactive” each time. In addition, the call in test [5], in test [6] and in test [8] was inactive.
With `COC(=O)COc1ccc(Cl)cc1Cl`, the Potency result in test [1], in [3], in test [9] and in [4] was “inactive” in each case. The outcome in [5], in test [6], in test [7] and in [8] was inactive.
For the compound `COc1cccc2c1cc([N+](=O)[O-])c1c(C(=O)O)cc3c(c12)OCO3`, the Potency was 2.43 µM (active) in [1] and 48.6 µM (active) in test [10]. The Potency entry in [2], in [3] and in test [4] was “inactive” in each case. For the same compound, the compound was called inactive in test [5], in test [6], in test [7] and in test [8].
Turning to `c1cc2c(c(N3CCNCC3)c1)OCCO2`, the Potency result in test [1], in test [3], in [9] and in test [4] was “inactive” throughout. In addition, the compound was classed as inactive in test [5] and in test [6].
Turning to `CC(Oc1ccc(Oc2ncc(C(F)(F)F)cc2Cl)cc1)C(=O)O` (stereo not given), the Potency entry in test [2], in test [3], in test [9] and in test [4] was “inactive” each time. Moreover, the outcome in test [5], in test [6] and in [7] was inactive.
In the case of `O=C1CN=C(c2ccccc2)c2cc([N+](=O)[O-])ccc2N1`, the Potency entry in test [2], in [3], in test [9], in test [4] and in test [10] was “inactive” throughout. Further, the call in test [5], in test [6], in test [7] and in test [8] was inactive.
For `COC(=O)C1=CCCN(C)C1`, the Potency entry in test [2], in test [3], in test [9], in test [4] and in test [10] was “inactive” throughout. Further, the compound was classed as inactive in test [5], in test [6], in test [7] and in test [8].
In the case of `O=[N+]([O-])c1cc(Cl)c(Cl)c(Cl)c1`, the Potency entry in [2], in test [3], in test [9] and in test [4] was “inactive” throughout. Also, the outcome in [5], in [6], in test [7] and in test [8] was inactive.
With `CC(C)CC(N(C)C)C1(c2ccc(Cl)cc2)CCC1` (stereo not given), the Potency entry in test [2], in test [3], in test [9] and in [4] was “inactive” in each case. Also, the outcome in test [5], in test [6], in test [7] and in test [8] was inactive.
